Only some compounds are listed: those with a hit (about 21% of all), similar ones and a draw of the others.
Pf growth 96h – P. falciparum growth inhibition at 96 hour, primary screen for plastid delayed-death inhibitors; Potency, µM (series often up to 28.7 µM), for the others: top-dose activity change, negative = inhibition, usual class: inhibitors; P. falciparum luciferase reporter growth, 96 h; 6.9% of 320,000 active; note: potency is the fitted concentration of half-maximal effect; % is set by controls: 0 for no effect and ±100 for the full control effect
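Two parasite generations (96 h, 37 C, 5% CO2) of compound exposure in infected erythrocytes (0.05% parasitemia, 2% hematocrit). Luciferase-reporter P. falciparum; decreased luminescence indicates inhibited growth, aimed at apicoplast-acting delayed death.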
Cycloheximide cs – counter-screen for Shiga toxin inhibitors: cycloheximide protein synthesis inhibition; cell reporter, cycloheximide protein synthesis inhibition counterscreen; 12% of 300,000 active; max response, %; in the data active = max response mostly above about 13%, no sharp cut-off; inactive = mostly below about 14%; note: read at 38.3 µM for the half of the compounds with a filed dose; 0% is about no effect
Shiga inhibitor – Shiga toxin inhibition; 9.2% of 290,000 active; Vero cells, Shiga toxin protein synthesis inhibition reporter; inhibition, % at 38.7 µM; AID 2315; in the data active = inhibition mostly above about 28%, no sharp cut-off; inactive = mostly below about 43%; note: 0% is about no effect
NS1 function inh – blocks influenza NS1 protein function; 0.4% of 270,000 active; AID 2326; Potency, µM (highest dose often 46.1 µM), without a hit: at the highest dose activity, positive = more growth; calls by dose curve; note: potency is the fitted concentration of half-maximal effect; actives are rising curves; nearly all actives have a fitted effect of over 50% in size
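A cell-based growth assay was used: compounds that relieve NS1-induced slow growth of budding yeast raise OD600. Assay medium was yeast nitrogen base with ammonium sulphate and -URA supplement, pH 6.0, with 2% galactose.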
Pf growth 48h – inhibits P. falciparum growth in the first generation, 48 h. P. falciparum luciferase growth in erythrocytes, 48 h. Potency, µM (titrated, usually from 28.7 µM), without a hit: at the top dose activity change, negative = inhibition, hits mostly inhibitors. 5.9% of 310,000 active; note: potency is the fitted concentration of half-maximal effect; % is set by controls: 0 for no effect and ±100 for the full control effect
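Read-out is firefly luciferase luminescence from an integrated reporter in P. falciparum, so falling signal marks reduced parasite growth. Infected erythrocytes were at 2% hematocrit and 0.1% parasitemia (final) in Albumax-supplemented RPMI 1640.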
FBPA Giardia inh – blocks Giardia fructose-bisphosphate aldolase activity. 0.71% of 290,000 active. A8B2U2. Potency, µM (series often up to 59.6 µM), inactives show at the top dose activity, negative = inhibition, usual class: inhibitors. purified Giardia FBPA. AID 2451; note: potency is the fitted concentration of half-maximal effect; % is set by controls: 0 for no effect and ±100 for the full control effect; nearly all actives have a fitted effect of over 55% in size
Target sequence (A8B2U2 whole entry, looked up): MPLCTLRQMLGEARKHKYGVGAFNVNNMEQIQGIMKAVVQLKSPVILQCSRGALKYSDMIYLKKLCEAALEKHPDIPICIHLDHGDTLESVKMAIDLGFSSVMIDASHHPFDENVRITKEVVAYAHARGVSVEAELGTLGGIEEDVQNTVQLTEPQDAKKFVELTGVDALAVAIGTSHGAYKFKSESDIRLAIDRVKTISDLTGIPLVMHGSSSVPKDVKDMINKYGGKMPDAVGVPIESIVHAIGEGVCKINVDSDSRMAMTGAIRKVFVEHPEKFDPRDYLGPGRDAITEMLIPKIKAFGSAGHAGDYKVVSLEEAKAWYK
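40 nM FBPA preincubated 10 min at RT with compound (up to 57.5 uM final), then substrate plus GAPDH/TPI/NAD/arsenate coupling and diaphorase/resazurin added. Fluorescence read after 20 min at RT, 525/598 nm.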
Active calls of the source: *; i = inactive; u = inconclusive; x = no result given; [ ] = another dose, or the depositor's remark. Unless noted, calls come from the whole dose curve; as a rule, active = well fitted curve in the direction sought with a large enough effect; inconclusive = small, poorly fitted or top-dose-only effect, or another doubt; inactive = no such curve, though single readings can be large; an effect the other way counts as inactive or inconclusive.

SMILES | Pf growth 96h | Cycloheximide cs | Shiga inhibitor | NS1 function inh | Pf growth 48h | FBPA Giardia inh
CC(C)(C)N1C(=O)[C@H]2[C@H]3[C@H](O)[C@H](O)C/C(=N/OCc4ccccc4)[C@@H]3CC[C@@H]2C1=O | x | x | x | x | x | 3.3%[12.9 µM]
CCCc1ccc(OCc2ccc(C(=O)N3CCN(c4ccccn4)CC3)o2)c(OC)c1 | -1.5% | 35.8* | 27.8 | -144.0% | 13.1µM* | -5.2%
CNc1ccc2oc(C[C@H]3O[C@]4(CC[C@H]3C)O[C@H]([C@H](C)C(=O)c3ccc[nH]3)[C@H](C)C[C@H]4C)nc2c1C(=O)O | x | x | x | x | x | -8.4%
O=C(NC1CCCCCC1)c1cc2c(=O)n3ccccc3nc2s1 | u | 29.0* | 74.8* | -7.7% | 26.0% | 10.0%
CCC(C)C(=O)Nc1cccc(SC)c1 (configuration not stated) | 20.7% | 16.4* | 56.1 | 3.4% | 36.4% | u
COc1cc(CNCc2ccccn2)ccc1OCC(N)=O | 47.0% | 5.4 | 24.4 | u | -13.9% | x
O=C(Nc1cccc(-c2csc(-c3ccccc3)n2)c1)c1cccs1 | 0.329µM* | 7.0 | 19.1 | -0.6% | x | 0.1%
O=C(Cc1nnc(NC(=O)c2ccccc2)s1)N/N=C/c1ccco1 | 17.0% | -1.3 | -15.7 | 14.5% | 28.6% | 0.3%
FC(F)(F)c1cnc(N/N=C/c2ccncc2)c(Cl)c1 | -15.7% | 8.0 | 6.9 | -7.2% | -24.3% | -26.7%
Cc1cccc(C(=O)NNC(=O)c2ccc(NC(=O)C(C)(C)C)cc2)c1 | -31.8% | 30.4* | 39.1* | -23.2% | 34.0% | 2.1%
CC(=O)Nc1nc(C)cs1 | 8.2% | 11.3 | -1.2 | x | u | 3.1%
O=C(/C=C/c1cccc([N+](=O)[O-])c1)N1CCOCC1 | -19.2% | -1.3 | 3.5 | 9.2% | 24.6% | 4.2%
CCCC/C(O)=C/c1nc2ccccc2[nH]c1=O | -4.8% | 8.9 | 19.0 | 0.1% | 8.0% | 0.7%
C[N+](C)([O-])CCC=C1c2ccccc2CCc2ccccc21 | x | x | x | -10.8% | x | x
O=C(Nc1cccc(-n2cccn2)c1)C1CCCN(Cc2ccc(C#CCCO)cc2)C1 (configuration not stated) | 35.9% | -4.3 | -4.1 | 4.7% | 10.4µM* | x
COc1cccc(CC2(CO)CCCN(Cc3ccc4c(c3)OCCO4)C2)c1 (configuration not stated) | 10.4µM* | -1.2 | -16.5 | 1.3% | -36.0% | 4.1%
Cc1nc2cc3ccccc3cc2n1C | -84.3% | 19.1* | 48.4* | -37.2% | -2.8% | -8.0%
Cc1cc([N+](=O)[O-])ccc1N1C(=O)c2ccc(C(=O)Nc3ccccc3C(=O)O)cc2C1=O | -29.0% | -0.8 | 27.5 | 4.1% | 0.0% | -5.7%
O=C(CCSCc1ccc(Cl)cc1)NCc1cccnc1 | 7.2% | -2.7 | -2.4 | x | 3.8% | -0.4%
Cc1nnc2n(-c3ccccc3)c(=O)c3c4c(sc3n12)CCCC4 | -9.0% | -4.3 | -14.8 | -20.4% | -21.7% | 4.8%
CCCCOC(=O)c1sc2nc(N3CCOCC3)c3c(c2c1N)CC(C)(C)OC3 | -0.4% | -2.1 | -3.4 | 0.2% | 45.4% | -1.2%
COc1cc2cc3c4cc(OC)c(OC)cc4cc[n+]3c(C)c2cc1OC | x | x | x | x | x | -18.7%
O=C(N/N=C\c1ccc(Cl)s1)c1cccs1 | u | 42.9* | 84.8 | -17.8% | x | -4.2%
CC(=O)c1cccc(NC(=O)c2cc(S(=O)(=O)N3CCOCC3)cs2)c1 | 27.2% | 1.2 | -13.2 | 2.0% | -18.5% | x
CCNC(=O)NC(=O)C(C)OC(=O)C(C)(C)Oc1ccc(Cl)cc1 (configuration not stated) | 24.1% | -1.3 | -4.6 | x | 0.9% | 3.5%
SMILES | Pf growth 96h | Cycloheximide cs | Shiga inhibitor | NS1 function inh | Pf growth 48h | FBPA Giardia inh
CCOC(=O)CN1C(=O)CC(c2ccc([N+](=O)[O-])cc2)C1=O (configuration not stated) | 7.38µM* | -2.8 | -3.9 | 26.4% | 19.2% | -11.0%
CCNS(=O)(=O)c1ccc(CCC(=O)Nc2ccc3c(c2)OCO3)cc1 | -31.3% | -0.6 | 13.2 | 13.7% | 0.0% | 1.9%
COC(=O)c1cccc(Cn2c(Cl)c(/C=N/NC(=O)c3ccco3)sc2=O)c1 | 8.28µM* | 17.9* | 3.2 | 10.5% | 9.28µM* | x
O=C(CSc1nccn1-c1cccc(Cl)c1)Nc1ccc2c(c1)OCCO2 | u | -3.7 | -6.4 | -81.3% | x | -0.7%
O=C(Nc1ccccc1N1CCCCC1)c1ccc(F)c(S(=O)(=O)N2CCOCC2)c1 | u | x | x | x | 13.1µM* | x
CCOC(=O)CN1C(=O)CCSc2ccc(Cl)cc21 | u | -0.9 | -7.8 | -1.3% | 0.8% | 0.3%
COc1ccc(N=C2SC(C(=O)Nc3ccc(C(=O)O)cc3)CC(=O)N2Cc2cccs2)cc1 (configuration not stated) | 7.38µM* | -2.4 | 9.4 | -3.1% | u | -0.2%
Cc1ccc(NC(=O)Cn2nnc(C(=O)NCc3cccs3)c2N)cc1F | -22.8% | -2.1 | 2.6 | 2.3% | 40.1% | -5.4%
Cc1csc(NC(=O)c2cc3ccccc3o2)n1 | 90.9% | x | x | x | 37.1% | x
O=C(NCc1ccncc1)C(=O)Nc1nc2ccccc2s1 | 202.2% | 41.8* | 52.0* | -4.0% | 38.9% | -8.9%
COC(=O)C1C(O)CC[C@@H]2CN3CCc4c([nH]c5ccccc45)C3C[C@@H]12 (some centres not stated) | x | x | x | x | x | -8.4%
Oc1ccc(-c2nccc(-c3ccc(Cl)cc3)n2)cc1 | 79.5% | 52.9* | 123.1* | x | 68.9% | -0.2%
CCOC(=O)c1cc(C#N)c(N2CCCNCC2)nc1C(F)(F)F | u | -4.0 | -3.4 | 3.5% | -29.6% | -5.7%
CCSc1c(C(=O)NC)ccc2c1C(=O)c1ccccc1C2=O | 14.7µM* | -2.0 | -14.6 | -31.7% | -9.1% | x
CCN(CC)c1ccc(NC(=O)c2ccco2)c(C)c1 | 17.8% | 15.4* | 28.2 | 11.5% | u | -3.7%
CCOC(=O)N1CCC(NC(=O)c2ccc(CO)c(C(=O)NC3CCN(C(=O)OCC)CC3)c2)CC1 | u | -2.2 | 14.5 | x | u | -2.1%
COc1cccc(/C=C2\SC(=O)N(CCC(=O)NNC(=O)c3ccccc3Cl)C2=O)c1 | 61.8% | -0.6 | -11.6 | 10.8% | 37.8% | 2.2%
Cc1ccc(NC(=O)c2ccc(NCCCN3CCC(C)CC3)c([N+](=O)[O-])c2)c(C)c1 | u | -7.6 | -6.9 | -2.7% | 3.29µM* | 18.1%
CCOC(=O)N1CCC(N2CCCC(CO)(Cc3ccccc3C)C2)CC1 (configuration not stated) | u | -1.2 | -2.8 | 0.9% | u | 2.2%
O=C(N/N=C/c1ccc(-c2ccccc2C(=O)O)o1)c1cccs1 | 77.7% | 33.3* | 48.8* | 12.0% | 24.3% | -16.4%
C/C(CCN1CCCCc2nc(C)c(C)cc21)=N\OC[C@@H](O)[C@@H]1O[C@@H]2OC(C)(C)O[C@@H]2[C@H]1O | x | x | x | x | x | -1.5%[12.9 µM]
Cc1nc2oc3ccc(F)cc3c(=O)c2cc1C(=O)O | 26.1% | 26.5* | 30.4 | -0.1% | 48.8% | -2.9%
COc1ccc(F)cc1CN1CCN(c2cc(C)nc3c4c(C)cc(C)nc4nn23)CC1 | u | -2.0 | -19.8 | -24.8% | 14.7µM* | 5.9%
CCOc1cc2c(cc1OCC)-n1cccc1C(c1ccc(OC)c(O)c1)NC2 (configuration not stated) | 5.4% | -5.9 | -8.7 | 3.0% | 2.94µM* | -1.5%
CN1C2CCC1/C(=C\c1ccc(F)cc1)C(=O)/C2=C/c1ccc(F)cc1 | -2.8% | -5.4 | -17.1 | -8.6% | 0.828µM* | 2.4%
Cc1ccc(S(=O)(=O)N2CCC(N3CCC(C)CC3)CC2)cc1 | 31.5% | 1.8 | -26.9 | -14.6% | 11.0% | x

Source: PubChem BioAssay
